In the library only some 10% were active in any assay of this set; here they are far more common.
BAZ2B inh: BAZ2B (human) inhibition | Q9UIF8 | Potency, µM (titrated, usually from 114 µM), for the others: top-dose activity change, negative = inhibition, most hits filed as inhibitors | 360,000 compounds, 4.4% hits | AID 504333 | AlphaScreen BAZ2B-H3K14Ac peptide displacement; further: on the % scale 0 is the no-effect control and ±100 the full control effect; nearly all actives have a fitted effect of over 60% in size
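Complex of BAZ2B and biotin-H3K14Ac (50 nM apiece) forms over 30 min at RT, then faces library compounds up to 110 uM for another 30 min; AlphaScreen beads added, 20 min dark incubation, luminescence read.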
GLS inh: blocks human kidney-isoform glutaminase activity; O94925; GLS enzymatic activity, qHTS titration; Potency, µM (titrated, usually from 45.5 µM), for inactives: at the highest dose activity change, negative = inhibition, actives largely listed as inhibitors; 410,000 compounds, 0.21% hits; AID 624170; further: on the % scale 0 is the no-effect control and ±100 the full control effect
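Two-point fluorescence kinetic (t0, 30 min RT) for hKGA; glutamate detected via glutamate oxidase–HRP–Amplex Red. Substrate: 1 mM L-glutamine solution; buffer 45 mM KH2PO4, pH 8.2.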
JMJD2A Tudor inh: inhibitors of human JMJD2A Tudor domain; O75164; AlphaScreen JMJD2A-Tudor / H3K4me3 peptide binding; Potency, µM (highest dose often 114 µM), for inactives: top-dose activity change, negative = inhibition, usual class: inhibitors; 390,000 compounds, 4.4% hits; AID 504339; further: on the % scale 0 is the no-effect control and ±100 the full control effect; nearly all actives have a fitted effect of over 50% in size
HP1b chromo inh: inhibitors of HP1-beta chromodomain binding to methylated histone tails; P83916; AlphaScreen HP1-beta / biotin-H3K9me3 peptide binding; Potency, µM (highest dose often 114 µM), without a hit: at the highest dose activity change, negative = inhibition, hits mostly inhibitors; 390,000 compounds, 0.56% hits; AID 540317; further: nearly all actives have a fitted effect of over 70% in size
Target sequence (P83916 whole entry, looked up): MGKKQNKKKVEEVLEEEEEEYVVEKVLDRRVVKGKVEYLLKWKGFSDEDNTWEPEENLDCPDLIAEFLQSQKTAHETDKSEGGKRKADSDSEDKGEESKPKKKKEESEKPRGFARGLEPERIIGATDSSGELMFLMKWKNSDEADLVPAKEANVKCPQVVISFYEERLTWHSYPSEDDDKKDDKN
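AlphaScreen: HP1-beta (50 nM) preformed 30 min with biotin-H3(1-18)K9me3 peptide (50 nM) in PBS pH 7.4, 0.01% Tween-20. Compound added for 30 min at RT, then streptavidin donor/nickel chelate acceptor beads (10 ug/mL) for 30 min.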
L3MBTL1 inh: L3MBTL1 (human) inhibition; Q9Y468; AlphaScreen L3MBTL1–H3K9me1 peptide binding; Potency, µM (titrated, usually from 57.1 µM), inactives show top-dose activity, negative = inhibition, hits mostly inhibitors; 230,000 compounds, 0.66% hits; AID 485360; further: on the % scale 0 is the no-effect control and ±100 the full control effect; nearly all actives have a fitted effect of over 60% in size
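AlphaScreen assay: L3MBTL1 (50 nM final) was preincubated 30 min at room temperature with biotinylated H3(1-15)K9me1 peptide (75 nM final), then 30 min with library compounds; streptavidin donor and nickel chelate acceptor beads (10 ug/mL final) added, 30 min dark.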
G9a inh: blocks human histone lysine methyltransferase G9a; 350,000 compounds, 8.8% hits; Potency, µM (top dose mostly 102 µM), for inactives: top-dose activity, negative = inhibition, actives largely listed as inhibitors; G9a H3K9 monomethylation, AlphaScreen, 2 h; further: on the % scale 0 is the no-effect control and ±100 the full control effect; nearly all actives have a fitted effect of over 75% in size
Target sequence (Q96KQ7 913-1193 limits assumed): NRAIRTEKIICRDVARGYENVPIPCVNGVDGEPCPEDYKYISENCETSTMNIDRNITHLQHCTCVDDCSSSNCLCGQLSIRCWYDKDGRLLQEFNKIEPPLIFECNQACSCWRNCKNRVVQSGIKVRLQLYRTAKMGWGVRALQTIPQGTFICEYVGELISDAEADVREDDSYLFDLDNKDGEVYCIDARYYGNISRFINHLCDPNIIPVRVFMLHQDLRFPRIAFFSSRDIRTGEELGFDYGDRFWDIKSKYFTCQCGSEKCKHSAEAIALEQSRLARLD
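Step 1: enzyme (final 20 nM) with compound, 15 min RT. Step 2: substrate peptide 500 nM and SAM 20 uM, 2 h RT. Step 3: anti-H3K9me1 antibody and AlphaScreen beads, 10 min, then plate read.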
Numbers without * were called inactive; ! = a repeat was not active; [ ] = remark or other dose. The call rests on the fitted dose curve; in most records, active means well fitted curve in the direction sought with a large enough effect; inconclusive means small, poorly fitted or top-dose-only effect, or another doubt; inactive means no such curve, though single readings can be large; an effect the other way counts as inactive or inconclusive. Potency means the concentration at half of the fitted maximal effect.

Results for Nc1ccc(S(=O)(=O)NCc2ccccn2)cc1 ?
BAZ2B inh: -1.3%; GLS inh: -10.5%; JMJD2A Tudor inh: -5.3%; HP1b chromo inh: 69.1%; G9a inh: 11.2%[2.33 µM]

Results for COc1ccc(C2c3c(ccc4ccccc34)Oc3ncn4nc(-c5ccco5)nc4c32)cc1OC (stereo not given) ?
BAZ2B inh: -31.1%; GLS inh: 6.3%; JMJD2A Tudor inh: -12.8%; HP1b chromo inh: 8.7%; L3MBTL1 inh: 7.7%; G9a inh: inconclusive

What do the screens show for `CC1CCN(S(=O)(=O)c2ccc3c(c2)c(=O)c(C(=O)N2CCN(c4cccc(Cl)c4)CC2)cn3C)CC1`?
GLS inh: -1.4%; JMJD2A Tudor inh: -10.7%; HP1b chromo inh: 18.1%; G9a inh: 5.0%[59 µM]

What do the screens show for `CCN(CC)S(=O)(=O)c1ccc2c(c1)c(=O)c(C(=O)N1CCN(c3cccc(C)c3)C(C)C1)cn2C` (stereo not given)?
GLS inh: 31.3%; JMJD2A Tudor inh: -27.3%; HP1b chromo inh: 40.6%; G9a inh: -2.1%[59 µM]

Results for Nc1c(Cl)ncnc1N/N=C/c1ccncc1 ?
BAZ2B inh: -9.2%; GLS inh: 0.4%; JMJD2A Tudor inh: 0.7%; HP1b chromo inh: 31.8%; L3MBTL1 inh: -0.4%; G9a inh: 44.7µM*

Results for CC1CCCCN1S(=O)(=O)c1ccc([N+](=O)[O-])cc1 (stereo not given) ?
BAZ2B inh: -3.1%; GLS inh: 9.0%; JMJD2A Tudor inh: -18.4%; HP1b chromo inh: 8.8%; L3MBTL1 inh: 8.7%

Results for COC(=O)c1c(C)sc(-c2c(-c3ccc(F)cc3)[nH]c3[nH]c(=O)[nH]c(=O)c23)c1O ?
BAZ2B inh: inconclusive; GLS inh: 12.5%; JMJD2A Tudor inh: inconclusive; HP1b chromo inh: 12.2%; G9a inh: inconclusive

Results for CCC(=O)Nc1sc2c(c1C#N)CCC2 ?
BAZ2B inh: -13.7%; GLS inh: -8.8%; JMJD2A Tudor inh: 89.1µM*; HP1b chromo inh: -0.8%; G9a inh: 17.0%

Results for CC1CC2=C(NC(=S)NC2c2ccccc2F)/C(=C/c2ccccc2F)C1 (stereo not given) ?
BAZ2B inh: inconclusive; GLS inh: -3.7%; JMJD2A Tudor inh: inconclusive; HP1b chromo inh: -8.3%; L3MBTL1 inh: -16.3%; G9a inh: 17.8µM*

Results for CCN1CCN(c2ccc(S(=O)(=O)N3CCOCC3)cc2NC(=O)c2sccc2C)CC1 ?
BAZ2B inh: -5.2%; GLS inh: -0.7%; JMJD2A Tudor inh: -20.5%; HP1b chromo inh: 6.2%; L3MBTL1 inh: -7.2%; G9a inh: 12.6µM*

What do the screens show for `Cc1cc(Cl)cc(Br)c1OCCCCn1cncn1`?
BAZ2B inh: 50.1µM*; GLS inh: 0.8%; JMJD2A Tudor inh: 3.55µM*; HP1b chromo inh: inconclusive; L3MBTL1 inh: 1.3%[11.4 µM]; G9a inh: inconclusive

Results for O=C(CSc1nnc(-c2ccncc2)s1)Nc1ccc(Cl)c(C(=O)O)c1 ?
BAZ2B inh: inconclusive; GLS inh: 3.6%; JMJD2A Tudor inh: -18.3%; HP1b chromo inh: -1.9%; G9a inh: 50.1µM*

How did COc1cccc(C(=O)CC2(O)C(=O)N(Cc3ccccc3)c3ccccc32)c1 (stereo not given) do in these assays?
BAZ2B inh: -31.5%; GLS inh: -2.8%; JMJD2A Tudor inh: -21.1%; HP1b chromo inh: 3.6%; G9a inh: -22.7%[59 µM]

What do the screens show for `N#Cc1nc(-c2cccs2)oc1NCc1ccc2c(c1)OCO2`?
BAZ2B inh: inconclusive; GLS inh: 8.1%; JMJD2A Tudor inh: 18.5%[11.4 µM]; HP1b chromo inh: inconclusive; L3MBTL1 inh: -6.4%; G9a inh: 44.7µM*

What do the screens show for `COc1ccc(OC)c(NC(=O)c2cc3c(n(-c4ccc(Cl)cc4)c2=O)CC(C)(C)CC3=O)c1`?
BAZ2B inh: 1.6%; GLS inh: -2.9%; JMJD2A Tudor inh: -5.9%; HP1b chromo inh: 13.2%; G9a inh: 0.3%[59 µM]

Results for COc1ccc(OC)c(N(CC(=O)NCc2ccccc2)S(=O)(=O)c2ccccc2)c1 ?
BAZ2B inh: -15.2%; GLS inh: -7.7%; JMJD2A Tudor inh: -8.2%; HP1b chromo inh: 31.0%; G9a inh: inconclusive

Results for COc1ccc(C(C)(C)C)cc1NC(=O)CNc1cccc2ccccc12 ?
BAZ2B inh: inconclusive; GLS inh: 1.7%; JMJD2A Tudor inh: 44.7µM*; HP1b chromo inh: inconclusive; L3MBTL1 inh: -14.7%; G9a inh: inconclusive

How did Cc1c(C(=O)NCc2cccc(Cl)c2)sc2ncnc(N(C)C3CCCCC3)c12 do in these assays?
BAZ2B inh: 0.4%; GLS inh: -7.1%; JMJD2A Tudor inh: -13.3%; HP1b chromo inh: 34.6%; G9a inh: 2.9%[59 µM]

Results for CCOc1ccccc1CN1CCc2nc(N3CCN(C)CC3)ncc2C1 ?
BAZ2B inh: 79.4µM*; GLS inh: 2.8%; JMJD2A Tudor inh: -22.2%; HP1b chromo inh: 54.8%; G9a inh: -2.6%[12.7 µM]

Results for Cn1c(=O)oc2cc(S(=O)(=O)NCCC(=O)Nc3ccc(F)cc3F)ccc21 ?
BAZ2B inh: -1.5%; GLS inh: 2.4%; JMJD2A Tudor inh: 3.3%; HP1b chromo inh: 35.3%; G9a inh: 1.1%[59 µM]

Results for CCOC(=O)CSc1nnc(Cc2cc(=O)[nH]c(=O)[nH]2)n1-c1ccc(Cl)cc1 ?
BAZ2B inh: -0.6%; GLS inh: 1.0%; JMJD2A Tudor inh: inconclusive; HP1b chromo inh: 4.8%; L3MBTL1 inh: 2.0%; G9a inh: 50.1µM*

How did O=C(O)c1cccc(N2C(=O)/C(=C/c3ccc(SCc4ccc(Cl)cc4)o3)SC2=S)c1 do in these assays?
BAZ2B inh: 31.6µM*; GLS inh: inconclusive; JMJD2A Tudor inh: 44.7µM*; HP1b chromo inh: -16.4%; L3MBTL1 inh: 3.55µM*; G9a inh: 20µM*

How did CC(=O)N(CCCN1CCOCC1)Cc1ccncc1 do in these assays?
BAZ2B inh: inconclusive; GLS inh: -14.9%; JMJD2A Tudor inh: 0.0%[11.4 µM]; HP1b chromo inh: 26.0%; G9a inh: 50.1µM*

Results for C(=N\N=C\c1ccccn1)/c1ccccn1 ?
BAZ2B inh: 50.1µM*; GLS inh: -8.7%; JMJD2A Tudor inh: inconclusive; HP1b chromo inh: 58.6%; G9a inh: 2.0%

How did CC1(C)CC(=O)C(C(C2=C(O)CC(C)(C)CC2=O)c2ccc([N+](=O)[O-])cc2)C(=O)C1 (stereo not given) do in these assays?
BAZ2B inh: -15.5%; GLS inh: 22.9%; JMJD2A Tudor inh: -9.9%; HP1b chromo inh: 46.3%; L3MBTL1 inh: -7.2%; G9a inh: 31.6µM*

How did COC(=O)C(C)Sc1n[nH]c(=S)s1 (stereo not given) do in these assays?
BAZ2B inh: inconclusive; GLS inh: 9.3%; JMJD2A Tudor inh: 39.8µM*; HP1b chromo inh: inconclusive; G9a inh: 6.31µM*

How did CCCn1c(C)cc(C(=O)CN2C(=O)c3ccccc3S2(=O)=O)c1C do in these assays?
GLS inh: -2.2%
